From PubChem BioAssay AID493231 (Broad Institute, 2011)
Entries with a potency or affinity are not part of this list. Active and inactive are the calls of the source. How the calls were made is not given here.

molecular target: Acyl-homoserine lactone acylase PvdQ (Pseudomonas aeruginosa (strain ATCC 15692 / DSM 22644 / CIP 104116 / JCM 14847 / LMG 12228 / 1C / PRS 101 / PAO1)) (UniProt Q9I194); experiment: PvdQ acylase enzyme activity blockers – biochemical, fluorescence, plate reader and imaging, cherry-picks, dose response (AID 493231); settings: purified PvdQ acylase, fluorogenic substrate; series mostly up to 10 µM;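 further: more negative values mean stronger inhibition of the acylase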
Sequence (Q9I194 whole entry, looked up): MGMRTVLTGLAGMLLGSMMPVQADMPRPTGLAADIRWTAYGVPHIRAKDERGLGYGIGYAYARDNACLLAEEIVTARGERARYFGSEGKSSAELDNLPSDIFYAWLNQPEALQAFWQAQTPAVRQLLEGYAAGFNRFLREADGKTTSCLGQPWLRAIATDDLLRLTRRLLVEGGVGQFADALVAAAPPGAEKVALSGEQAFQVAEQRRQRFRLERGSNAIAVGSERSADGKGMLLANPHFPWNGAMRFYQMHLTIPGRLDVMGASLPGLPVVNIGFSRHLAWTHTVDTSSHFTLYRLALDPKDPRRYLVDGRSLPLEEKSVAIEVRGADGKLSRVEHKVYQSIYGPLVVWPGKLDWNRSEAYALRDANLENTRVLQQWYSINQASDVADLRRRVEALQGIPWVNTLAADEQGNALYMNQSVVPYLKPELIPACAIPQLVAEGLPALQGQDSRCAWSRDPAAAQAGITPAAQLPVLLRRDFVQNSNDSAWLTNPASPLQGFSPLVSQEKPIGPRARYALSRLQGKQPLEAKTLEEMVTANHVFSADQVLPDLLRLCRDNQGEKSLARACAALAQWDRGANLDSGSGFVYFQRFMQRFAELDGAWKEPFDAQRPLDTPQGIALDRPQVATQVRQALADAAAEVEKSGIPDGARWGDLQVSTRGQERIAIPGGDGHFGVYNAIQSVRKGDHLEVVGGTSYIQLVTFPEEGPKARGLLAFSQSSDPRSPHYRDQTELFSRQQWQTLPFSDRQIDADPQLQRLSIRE

outcome, inactive:
CN1C(=O)S/C(=C\c2ccc(-n3cncn3)cc2)C1=O, CC(=O)c1ccc2c3c(cc(C)c2c1)CCCC3, COCC(=O)Oc1c(S(=O)(=O)c2ccc(C)cc2)c(C)nn1-c1ccccc1, CCCN(c1nc(C)cc(OC)n1)S(=O)(=O)c1ccccc1, CC(C)CCN(CCC(C)C)C(CO)(CO)CO, Cc1cc(C)n2c(SCC(=O)Nc3ccc(F)cc3)nnc2n1, O=C(/C=C/c1ccc(Br)cc1)c1ccco1, CCOc1ccc(NC(=S)NCc2cccnc2)cc1, O=C1/C(=C/c2cccc([N+](=O)[O-])c2)Oc2cc(O)ccc21, COc1ccc(OCCSc2nc3ccccc3n2CCC(=O)O)cc1, CCC(=O)N1N=C(c2ccc(C)o2)CC1c1ccc(N(C)C)cc1 (stereo not given), CC(Sc1nnc(-c2ccccc2F)n1C)C(=O)NC1CCCCC1 (stereo not given), CC(C)Cn1nc(C(=O)Nc2nnc(C3CC3)s2)c2ccccc2c1=O, COc1ccc(Cl)c(NCCC(=O)O)c1, C(=C\c1nnc(-c2cccs2)o1)/c1ccccc1, COc1ccccc1OCCC(=O)OCC(=O)c1c(N)n(C)c(=O)n(C)c1=O, CCSc1nc2cc(OC)c(OC)cc2c(=O)n1CC, CCOC(=S)SCC(=O)Nc1nccs1, CC(=O)Nc1nc(-c2ccc(Cl)cc2)ns1, COc1ccc(CN2CCCC(C(=O)c3cccc(OC(C)C)c3)C2)cc1Cn1cccn1 (stereo not given), CC1CCCCC1NS(=O)(=O)c1ccc(S(=O)(=O)N2CCCC2)cc1 (stereo not given), O=C(COC(=O)/C=C/c1cccc(Br)c1)NC1CCCCCC1, O=C(Nc1nc2cc3c(cc2s1)OCO3)C1=COCCO1, Cc1ccc2[nH]c(=O)c3cc(C(=O)NC(C)C)sc3c2c1, CC(=O)c1c(C)[nH]c(C(=O)COC(=O)c2cccs2)c1C, O=C1C=C(c2ccccc2)OC(c2ccccc2)O1 (stereo not given), O=C(c1ccc(-c2ccccc2)cc1)C1CCCN(C(=O)c2cncs2)C1 (stereo not given), COc1cccc(CN(C)CC(=O)NNC(=O)c2ccc(Cl)cc2)c1, CN=C1S/C(=C\c2ccc(SC)cc2)C(=O)N1C, O=C(CN1C(=O)C2C3C=CC(C4CC34)C2C1=O)Oc1ccccc1 (stereo not given), Cc1ccc(CCNC(=O)CCS(=O)(=O)c2ccc(Br)cc2)cc1, CCOC(=O)C1CCCN(C(=O)c2cc(S(=O)(=O)N(C)C)ccc2N2CCCC2)C1 (stereo not given), Cc1cc(NC(=O)c2ccc(Br)c([N+](=O)[O-])c2)no1, COc1ccc(-c2cc3cccc(OC)c3oc2=O)cc1, Cc1[nH]nc2c1C(c1ccco1)C(C#N)=C(N)O2 (stereo not given)
